Measurements reported in publication PMC12136788.
Where a chain is given by its changes, count along the chain named. Whole data set: some 24,000 sequences, median “enrichment r” near 0.99, cut for the highest 2% near 3.7. For the sample, the highest values were picked, then their nearest neighbours and some sequences at random.

T1: UNK ZnF1-3 (human, UniProt Q9C0B0 31-174)
T1 sequence: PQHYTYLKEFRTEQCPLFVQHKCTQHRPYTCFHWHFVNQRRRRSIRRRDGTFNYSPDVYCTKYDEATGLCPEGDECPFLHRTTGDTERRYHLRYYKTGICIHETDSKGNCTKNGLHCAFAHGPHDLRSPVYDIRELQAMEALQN

B1: chr5:131913501:131913502:-_ENSMUSG00000029673_ENSMUST00000160071|mus_mus|FALSE|FALSE (ssRNA)
RNA: GGGAGUUCUACAGUCCGACGAUCGUUCCAGUGCACAGAAUCCUUGGGAUUUUUUUUUUCUUUUUAGUUGUUGUCUUAAAAAAAAAAAAAUUAAAACGAAAGAAAGAAAACAAAACACCGCACACAUCUGGUGUCCACAAAAUCCAACAGAGGAUUGAGCAUCA
B2: 141912308_141912428_1497_3pUTR_ENSMUSG00000028273_ENSMUST00000029941|mouse|control|control (ssRNA)
RNA: GGGAGUUCUACAGUCCGACGAUCUUGGCACCGGCCACAUUCAGGAGCAAAGAACUUCUCAUAGCAUAGCUCACAGUACAGUGCUCCCUUCUCCUCUACAAAGCCUAUGUAGGCCAUUGUGUUUUUGCAAUGAGCACAGUUAAACAACAGAGGAUUGAGCAUCA
B3: chr11:51934471:51934472:+_ENSMUSG00000020349_ENSMUST00000020608|perfect_dup|motif|central (ssRNA)
RNA: GGGAGUUCUACAGUCCGACGAUCGAUUGCAGCUUGGUUACCACAACGAUAACAAUAGUUUGGAGCACUGAAAAUCGUUACGGCAUUCCGGUCAUGGCACCAGUUAUAUCCCUCCAUCACUAGCUGGUGAGCUCUAGACACCAACAACAGAGGAUUGAGCAUCA
B4: chr12:16048344:16048345:+_ENSG00000023734_ENST00000419869|hu_hu|hu_hu_hu_mus_True|38_68 (ssRNA)
RNA: GGGAGUUCUACAGUCCGACGAUCAGAUCGUCCAUAAGUAAUAACCAAAAUCUCUCCUUCAGGAAUAUAUUCCAUACUGCUAACAGACAUAUUAAAAUUUAGAGAUUUCACUUCUGUCAUUGUGGCAUGAUCCCAGAGCCGAACCAACAGAGGAUUGAGCAUCA
B5: chr1:115282395:115282396:-_ENSG00000009307_ENST00000339438|hu_hu|FALSE|FALSE (ssRNA)
RNA: GGGAGUUCUACAGUCCGACGAUCAUUAUACUGUGAACAGUGGAAGAAAAGUCUAGCUUGACGUUCUGAACACUGAAUAAAUCCGUAAGAGGUUAACAGUUUUUCAAUAACCCCAGUUUCACGCAGUGCUGCUGAAGUACCAUUCAACAGAGGAUUGAGCAUCA
B6: 35805507_35818940_561_CDS_ENSG00000108100_ENST00000265375|human|control|control (ssRNA)
RNA: GGGAGUUCUACAGUCCGACGAUCUUCAUCAAAAAUAUCUAAGAGCAUCCUUCCAUCUGGGUCCCUGUUUUUGAUGUGAUAAUAUAUUGCAAGAGCGACACAUUUAAUUGUAUACUUGAGGUUUGGUUGACUGACUGUGCUAUCCAACAGAGGAUUGAGCAUCA
B7: 44216504_44217224_307_CDS_ENSG00000096384_ENST00000371646|human|control|control (ssRNA)
RNA: GGGAGUUCUACAGUCCGACGAUCCAAAGUCAGGGUACGUUCCUGAGGGUUGGGGAUGAUGUCAAUUUUCAGCUCUUUACCACUGUCCAACUUCGAAGGGUCUGUCAGGCUCUCAUAGCGAAUCUUGUCCAAGGCAUCAGAAGCCAACAGAGGAUUGAGCAUCA
B8: chr7:151048522:151048523:+_ENSG00000013374_ENST00000566856|hu_mus|hu_hu_hu_mus_True|48_98 (ssRNA)
RNA: GGGAGUUCUACAGUCCGACGAUCCUGUUUCUUAUUUAUGACAAUUUUGAUGUAAUUUUCUUGAAAUCCGAAAGUUUCAGCUAUUUGGGACCUCAGUUCUCUACCAGUGACAUGCAAGCGGGUCUCCAACAAGCUUUUCUUAUCCAACAGAGGAUUGAGCAUCA
B9: chr7:138235809:138235810:+_ENSG00000122779_ENST00000415680|hu_mus|FALSE|FALSE (ssRNA)
RNA: GGGAGUUCUACAGUCCGACGAUCAGAAGCAUCACACCUUGCACGAAGAAGGUGCCGUAACCUGUAUGUAAUCAGCCGCUUGCUGUACAGCAAGGCUGUGCUGCUGCCACUGGAAACAGCCCAUUUAGAAAAAUGCAUGACGUGCAACAGAGGAUUGAGCAUCA
B10: chr3:67279072:67279073:+_ENSMUSG00000027774_ENSMUST00000077271|mus_mus|FALSE|FALSE (ssRNA)
RNA: GGGAGUUCUACAGUCCGACGAUCUGCCCAGAAUCCUACCUCUUGAUGAGAGGACUGUGAGUUUUGAGGCCAACAGGGGCUAUAUACACACAGCCCUUAUGUCCAAAAAAAAAAAAAGCAGUGAAGUAAAUUUAUAUAUAUUUUCAACAGAGGAUUGAGCAUCA
B11: chr1:133829981:133829982:+_ENSMUSG00000026434_ENSMUST00000062264|mus_hu|FALSE|FALSE (ssRNA)
RNA: GGGAGUUCUACAGUCCGACGAUCUAUCAGAAAUAUAGAAUACAUUUUUCAAUCUAAUGAAUUAAUUUUAAAAGGGACCCUAAACAAGAAGCCCAAUCAAAUGCACACAAGUAAUCUAGAAGACAUGAUUACCUCUAAAAUAUGCAACAGAGGAUUGAGCAUCA
B12: chr3:120321071:120321072:+_ENSG00000065518_ENST00000184266|hu_hu|FALSE|FALSE (ssRNA)
RNA: GGGAGUUCUACAGUCCGACGAUCUCAUUGCCAGACUUAAUAUGAGAGGUGAAAUGUUCGAUCCAAUUUUCCUUCCUGGAUAAGUUUUUCUUUCCUAUCCCUCUCAGUUUUGAUAAUAUAAUAAAUGAAGAUGAGGGGCCCAAACAACAGAGGAUUGAGCAUCA
B13: 55340085_55340205_1272_CDS_ENSMUSG00000021488_ENSMUST00000099490|mouse|control|control (ssRNA)
RNA: GGGAGUUCUACAGUCCGACGAUCUUCUUUCUGUUUCCCUCUUUUCCUAAGGACAGGUAGUUCUUCAAAUUGAUGUCUGCCUUCAAACAUGACGAUUGCUUUUCCAGCCACCCAGGCUUUUUCAGAAGGGUCUCCAAAAGCCUCCAACAGAGGAUUGAGCAUCA
B14: chr1:133829981:133829982:+_ENSMUSG00000026434_ENSMUST00000062264|mus_hu|motif|central (ssRNA)
RNA: B11 RNA with U80G, A81G
B15: chr2:203071746:203071747:-_ENSG00000116030_ENST00000392246|hu_hu|FALSE|FALSE (ssRNA)
RNA: GGGAGUUCUACAGUCCGACGAUCCACCACAAGCCUGAAAAUGCAAUGUCCUGAAAAAGGUGACCUCUCUGUGCACACGUAAUUUUUAAAAAGGAGAGGGUAAUAUGAAGGGGACUGAGGCUUGAUCACCAAAAAUCAGCACAACAACAGAGGAUUGAGCAUCA
B16: chr16:49524686:49524687:-_ENSG00000102935_ENST00000562871|hu_mus|FALSE|FALSE (ssRNA)
RNA: GGGAGUUCUACAGUCCGACGAUCAAUUAAAAGGAAAUAUUCAGACAAUAGCCAAGCAAUCACAUCACGAUGCACAAUUACCUAGAAUUGCAAUUAAAAAGUAGUUAACUGAAGGGGGGGGGGGGGAGAAAGAAAAACAAGAAACAACAGAGGAUUGAGCAUCA
B17: chr15:83907240:83907241:-_ENSMUSG00000018865_ENSMUST00000082365|mus_mus|motif|central (ssRNA)
RNA: GGGAGUUCUACAGUCCGACGAUCGCUGUGAAAGAUACUAAUUCUUGGUGCAGUCUGGCAUCUGUGGGGCCUCUUCCACACCGGCCAGUGCCUUCAGAUGCCACCCGCAGCCUCGGGCCAGCUUCCCUGCCGAAACAUUCCUUGCAACAGAGGAUUGAGCAUCA
B18: chr2:242276830:242276831:+_ENSG00000168385_ENST00000391971|hu_mus|FALSE|FALSE (ssRNA)
RNA: GGGAGUUCUACAGUCCGACGAUCUAAGGGCUUCAGUCCAUGUCCAAAAGGUGAAAUGAAGUAGAAGCAACAAUGUACCCUGUUAUCAAUGAUGUGACGCCUGUUCAGUCCACUCUCAUCAUGUAGGUAGCGUUCAAACUGCUCCAACAGAGGAUUGAGCAUCA
B19: chr17:45747064:45747065:+_ENSG00000108424_ENST00000290158|hu_hu|hu_hu_hu_mus_True|28_58 (ssRNA)
RNA: GGGAGUUCUACAGUCCGACGAUCGCCCACAGUCCACGCUGUUGUGUCUCGAACAACUACACUGGGGUCUUUCAUUAAUUCUAUUAGGGUGGGCAUAGCCUGUAUGACUAGUGGUUUCAGUUGAUUAGGCUCUGGUCCUUCCAACAACAGAGGAUUGAGCAUCA
B20: chr1:52246310:52246311:-_ENSMUSG00000026103_ENSMUST00000114513|mus_mus|motif|central (ssRNA)
RNA: GGGAGUUCUACAGUCCGACGAUCGCCCAUCUUGUCAAGAGGAGGAGACCAACACAUCAUGCCCAUGACGUUGGGGACAACGGAAAGAAUACCCCCAGCAACUCCAGAUUUUGCAGGAAGACCAACAUGGAACGCAAACUGCCCCAACAGAGGAUUGAGCAUCA
B21: chr7:7679991:7679992:-_ENSG00000106399_ENST00000396682|hu_hu|hu_hu_hu_mus_False|18_48 (ssRNA)
RNA: GGGAGUUCUACAGUCCGACGAUCUGGGAUGAAUCUUUUCCAGCUUCCCCACGAAGCACACGGGCCGGUCGAUAUACUGUGGUAACAUGCCGGCGUUGACGCGCGCUUUGGGGAGCUCCAUCAUGUCCUCCAUGAUUCUGCCGCCAACAGAGGAUUGAGCAUCA
B22: chr1:163117127:163117128:-_ENSG00000143248_ENST00000313961|hu_mus|hu_hu_hu_mus_False|38_78 (ssRNA)
RNA: GGGAGUUCUACAGUCCGACGAUCUGCUACAAAGGAUGUAACUCAACUCACAGGGCAUGAUUUCAUAGCCUGACCAGAUGACUACUUGAUUAGCUCCUGAUAAAACUCAGAGCGCACAAAGCGGGGCAGAGAAUCCUUCUCCAUCAACAGAGGAUUGAGCAUCA

target: T1, UNK ZnF1-3; experiment: nsRBNS (natural sequence RNA bind-n-seq); RBNS binding buffer (assumed for nsRBNS): 25 mM Tris pH 7.5, 150 mM KCl, 3 mM MgCl2, 0.01% Triton X-100, 500 ug/ml BSA, 20 U/ml SUPERase-In, 4 C; UNK is unkempt and MSI1 is Musashi-1; names of the RNAs are library labels; protein concentration not given here; high values mean tight binding

Binder | binding signal
B1 | 1.15 enrichment R
B2 | 0.923 enrichment R
B3 | 1.16 enrichment R
B4 | 1.04 enrichment R
B5 | 0.906 enrichment R
B6 | 2 enrichment R
B7 | 0.999 enrichment R
B8 | 0.854 enrichment R
B9 | 0.971 enrichment R
B10 | 4.32 enrichment R
B11 | 4.97 enrichment R
B12 | 2.02 enrichment R
B13 | 0.635 enrichment R
B14 | 5.06 enrichment R
B15 | 3.8 enrichment R
B16 | 1.26 enrichment R
B17 | 0.646 enrichment R
B18 | 0.794 enrichment R
B19 | 0.639 enrichment R
B20 | 1.07 enrichment R
B21 | 0.554 enrichment R
B22 | 0.974 enrichment R
